In all, about 48,000 compounds went through this assay and about 13,000 (27%) showed an effect of 50% or more. Some of the results follow.
These compounds were tested on Wolbachia pipientis (assay: Anti-Wolbachia Cell-Based Screen). Details: 5 µM.
Assay type: functional
Parameters: scale not given: in the data most compounds retested in dose-response had high values
`O=C(NCCCF)Nc1ccc2nc(N3CCOCC3)oc2c1` was tested, and the “Percent Effect” value was 0.7918%.
`O=C(Cn1nnn(-c2cccs2)c1=O)N(CC1CCOC1)C1CC1` (centres undefined) was tested, and the “Percent Effect” value was -6.322%.
For `COc1ccc(-c2cc(C3CCCNC3)ccn2)cc1.Cl` (centres undefined), the “Percent Effect” value was 198.3%.
In the case of `Cc1ccc(-n2nnc(C(=O)NCC3(CO)CC3)c2C2CC2)cc1`, the “Percent Effect” value is reported as 112.7%.
`COCC(=O)N1CCC2(C1)c1ccccc1S(=O)(=O)N2CCC(C)C` (centres undefined) was tested, and the “Percent Effect” value was 110.5%.
`OCC1(Cc2ccc(Cl)cc2)CCN(Cc2ccccc2O)CC1` was tested, and the “Percent Effect” value was -3.576%.
In the case of `CC(C)[C@@H]1CN(Cc2ccsc2)C[C@H]1NS(=O)(=O)N(C)C`, the “Percent Effect” value is reported as 12.46%.
For `O=C(O)C(F)(F)F.O=S(=O)(c1cccc(F)c1)N1CC[C@H]2[C@H]1CCN2c1ncccn1`, the “Percent Effect” value was -6.82%.
With `CC(C)N(C)CCCNC(=O)c1cnc(-c2ccccc2)nc1` the “Percent Effect” value was -3.501%.
`Cc1cnn(CC(=O)N2CCC3(CCC(=O)N(CCCO)C3)CC2)c1` was tested, and the “Percent Effect” value was -87.52%.
With `COCCNC(=O)c1cc(F)ccc1NS(C)(=O)=O` the “Percent Effect” value was -6.492%.
With `COCC(=O)Nc1ccc([C@@H](O)[C@H]2COCC(=O)N2CC(C)C)cc1` the “Percent Effect” value was 0.04576%.
For `COCCN1C(=O)CCC12CCCN(Cc1ccccc1F)C2.O=C(O)C(F)(F)F.O=C(O)C(F)(F)F` (centres undefined), the “Percent Effect” value was -19.88%.
For `O=C(NCc1ccccc1CN1CCC(O)CC1)Nc1cccnc1`, the “Percent Effect” value was -0.5671%.
In the case of `Cn1ccnc1CCNS(=O)(=O)c1ccc(Br)cc1`, the “Percent Effect” value is reported as -0.8619%.
`COc1ccccc1-n1cc(C(=O)NCCCn2nc(C)nc2C)cn1` was tested, and the “Percent Effect” value was 95.25%.
In the case of `COc1cc(N2C[C@H]3CN(C(=O)c4cnccn4)C[C@H]3C2)ncn1`, the “Percent Effect” value is reported as 6.779%.
In the case of `COc1cc(F)ccc1N(C)Cc1ccccn1`, the “Percent Effect” value is reported as 9.437%.
With `Cc1nn(C)c(N2CCOCC2)c1CNC(C)c1ccco1` (centres undefined) the “Percent Effect” value was -14.65%.
For `Cc1ccc(C(=O)N2CCC3(CCC(=O)N(CCN(C)C)C3)CC2)nc1`, the “Percent Effect” value was 13.38%.
For `CCOCC(O)CN1CCN(C(=O)c2ccncc2)CC1` (centres undefined), the “Percent Effect” value was 2.226%.
For `Cc1ccc(C2(O)CCN(C(=O)Cn3cc(C)c(=O)[nH]c3=O)CC2)nc1`, the “Percent Effect” value was 116.3%.
`CNC(=O)c1nc(COc2c(C)occc2=O)no1` was tested, and the “Percent Effect” value was 98.73%.
`Cc1cnc(CN2CCN(C(C)c3nc(C4CC4)no3)CC2)cn1` (centres undefined) was tested, and the “Percent Effect” value was 13.95%.
`O=C(O)C(F)(F)F.O=C(O)C(F)(F)F.O[C@@H]1CCN(CC2CCOC2)[C@H]1Cc1cccnc1` (some centres undefined) was tested, and the “Percent Effect” value was 3.217%.
With `c1cnnc(NCC2CN(Cc3cccc4c3OCCO4)CCO2)c1` (centres undefined) the “Percent Effect” value was 4.711%.
In the case of `Cc1nnc(CN(C)C2CCN(CCc3cccs3)C2)n1C` (centres undefined), the “Percent Effect” value is reported as 4.049%.
With `CN(C)c1cc2c(nn1)CCN(C(=O)c1cc3c(s1)CCOC3)C2` the “Percent Effect” value was -8.36%.
For `Cc1ccc(C(F)(F)F)cc1NCC(=O)Nc1c(C)nn(C)c1C`, the “Percent Effect” value was 5.729%.
